In all, about 4,100 compounds went through this assay and about 1,600 (39%) were called active. Inconclusive results (about 25%) are left out. Calls come from the whole dose curve; as a rule, active = well fitted inhibition curve with a large enough effect; inconclusive = small, poorly fitted or top-dose-only effect; inactive = no such curve, though single readings can be large or run the other way. The list shows a part of the results.
Assay: qHTS Validation assay for Inhibitors of Plasmodium falciparum Dd2 growth in vitro; note: nearly all actives have a fitted effect of over 70% in size
Conditions: P. falciparum Dd2 in RBCs, SYBR Green growth, 72 h; series mostly up to 28.7 µM
Summary of the method: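 P. falciparum Dd2-infected red blood cells (2.5% hematocrit, 0.3% parasitemia) grown 72 h at 37 °C under 5% O2 with compounds in a titration, 29 uM to 0.5 nM final. Growth read as SYBR Green-1 fluorescence after ~16 h lysis; artesunate 300 nM as positive control.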
With CCN(c1ccccc1)S(=O)(=O)c1c(-c2ccc(C)cc2)csc1C(=O)OC the Potency was “inactive”. For CCC(=O)C1=C(c2ccccc2)N(C(=O)CC)n2c(nnc2-c2ccccc2)S1, the Potency was 5.96 µM (active). For CCc1nc2cc(N3CCC(C(=O)NCc4ccc5c(c4)OCO5)CC3)cnc2nc1CC, the Potency was “inactive”. With COc1ccc(-c2csc3ncnc(Cl)c23)cc1 the Potency was 4.22 µM (active). In the case of c1ccc(-c2nc(N3CCCCCC3)c3ccccc3n2)nc1, the Potency is reported as 1.68 µM (active). In the case of Cc1ccc(S(=O)(=O)Nc2cc(C)cn(Cc3ccc(F)cc3)c2=O)cc1, the Potency is reported as “inactive”. With O=C(C1CC1)N1CCc2cc(Br)cc(S(=O)(=O)N3CCN(c4cccc(C(F)(F)F)c4)CC3)c21 the Potency was 4.73 µM (active). With CC(C)Cc1cc(C(=O)Nc2cc(Br)ccc2O)no1 the Potency was 4.73 µM (active). With O=C1CC2(CCN(Cc3cccs3)CC2)Oc2cc(Cl)ccc21 the Potency was 5.31 µM (active). With COC[C@@H]1CN(Cc2cc(OC)cc(OC)c2)C[C@H]1C(=O)N(C)C the Potency was “inactive”. For COc1ccc2nc(C)cc(Nc3ccc(Cl)c(Cl)c3)c2c1, the Potency was 2.66 µM (active). With O=C(CSc1nc(Nc2ccccc2)nc(N2CCOCC2)n1)Nc1cc(Cl)ccc1O the Potency was 2.37 µM (active). With COc1cccc(C2=C(C(C)=O)Sc3nnc(C4CCCCC4)n3N2C(C)=O)c1 the Potency was 4.73 µM (active). With O=C1c2ccccc2C2=Nc3ccccc3SC(c3ccc(Cl)cc3)C12 (configuration not stated) the Potency was 2.66 µM (active). In the case of CNC(=O)[C@@H]1CN(C(=O)c2c[nH]c3ccccc23)C[C@H]1COC, the Potency is reported as “inactive”. With CNC(=O)c1cnc2c(c1)N(C(=O)Cc1ccc(C(C)C)cc1)CCC2 the Potency was “inactive”. In the case of Cc1ccc(-c2nc(NC(=O)c3cc(C(C)(C)C)nn3C)sc2C)cc1Cl, the Potency is reported as 10.6 µM (active). With O=C(C[C@@H]1CCNC[C@@H]1Cc1cc(CSc2ccccc2)on1)N1CCN(c2ccccc2)CC1 the Potency was 8.41 µM (active). In the case of NNC(=O)CN1C(=O)Nc2ccc(Cl)cc2C1c1ccccc1 (configuration not stated), the Potency is reported as “inactive”. With CC1CN(C(=O)Nc2ccc(C(=O)NCCc3ccccc3)cc2)c2ccccc2S1 (configuration not stated) the Potency was “inactive”. For COc1ccccc1CN1CCC(CNC(=O)c2cnn(-c3ccc(Cl)cc3)c2C2CCN(C(=O)OC(C)(C)C)CC2)CC1, the Potency was 2.66 µM (active). With O=C(c1ccco1)c1cn(CCOc2ccc(F)cc2)c2ccccc12 the Potency was 6.68 µM (active). With CC(C)c1ccc(CN2CC(CNc3cccnc3)C3(C2)CN(c2ccccc2)C3)cc1 (configuration not stated) the Potency was 4.85 µM (active). With c1ccc([C@H]2CN3CCSC3=N2)cc1 the Potency was “inactive”. For COc1cccc(OCCn2cc(C(=O)c3ccco3)c3ccccc32)c1, the Potency was “inactive”. In the case of Cc1occc1C(=O)N1CCN(C(c2ccccc2)c2ccccc2)CC1, the Potency is reported as 10.6 µM (active). In the case of CCn1cc(CN2CCCC23CCN(c2cc(C)nc4ccccc24)CC3)c(C)n1, the Potency is reported as 4.22 µM (active). For CC1CCN(S(=O)(=O)c2ccc(NC(=O)c3ccco3)cc2)CC1, the Potency was “inactive”. With CCC(C)(C)n1nnnc1C(c1cc2cccc(C)c2[nH]c1=O)N1CCN(C(=O)c2ccco2)CC1 (configuration not stated) the Potency was 6.68 µM (active). With CC(=O)N1CCc2cc(Br)cc(S(=O)(=O)N3CCCCC3)c21 the Potency was 5.96 µM (active). In the case of Cc1ccoc1C(=O)N1C[C@@H](COCC2CC2)[C@H](c2ccncc2)C1, the Potency is reported as “inactive”. With CCN1CCCC1CNc1ncnc2c1[nH]c1ccc(Cl)cc12 (configuration not stated) the Potency was 2.99 µM (active). With CC(=O)N1CCc2cc(S(=O)(=O)CCC(=O)N3CCC(CCOc4ccccc4)C3)ccc21 (configuration not stated) the Potency was “inactive”. With CC(C)CCNC(=O)c1cnc2c(c1)N(C(=O)Cc1cn(C)c3ccccc13)CCC2 the Potency was “inactive”. For O=C(O)CCC(=O)Nc1ccc(-n2ccc(C(F)(F)F)n2)cc1, the Potency was “inactive”. With COc1ccc(-c2nc3ccccc3o2)cc1NC(=O)COc1c(C)cc(Cl)cc1Cl the Potency was “inactive”. With Cc1ccc(C2Cn3nnc(-c4noc(-c5n[nH]c6c5CCCC6)n4)c3CO2)cc1 (configuration not stated) the Potency was 13.3 µM (active). In the case of COc1ccc(-n2nc(C)c([C@@H]3C=C[C@@H](NCc4ccc(N(C)C)cc4)C3)c2C)cc1, the Potency is reported as 4.33 µM (active). For OC(c1cc(-c2ccc(C(F)(F)F)cc2)nc(C(F)(F)F)c1)C1CCCCN1 (configuration not stated), the Potency was 0.15 µM (active). With CC(C)c1noc(-c2cccn3c(CNC(=O)c4cccc(Cl)c4)nnc23)n1 the Potency was “inactive”. In the case of COc1cccc(CN2CCCN(Cc3ccncc3)C(c3ccccc3)CC(=O)NCC2)c1 (configuration not stated), the Potency is reported as 7.5 µM (active). In the case of Cn1cc(CC(=O)N2CCCc3ncc(C(=O)Nc4cccnc4)cc32)c2ccccc21, the Potency is reported as “inactive”. With CCn1c2c(c(=N)c3ccccc31)CCC2 the Potency was 6.68 µM (active). With CC(C)OC(=O)c1cccc(NC(=O)Cn2nnc3sc4c(c3c2=O)CCCC4)c1 the Potency was “inactive”. For CC1(c2ccccc2)O[C@@H]2C[C@H]3[C@@H]4CCC5=CC(=O)C=C[C@]5(C)[C@@]4(F)[C@@H](O)C[C@]3(C)[C@]2(C(=O)CO)O1 (some centres not stated), the Potency was 4.73 µM (active). In the case of CC1C(=O)C(C)C(c2cc(Cl)ccc2O)NC1c1cc(Cl)ccc1O (configuration not stated), the Potency is reported as 6.68 µM (active). In the case of Cc1[nH]cnc1CSCCn1ccnc1-c1nccn1C, the Potency is reported as “inactive”. In the case of CCCN(CCC)c1nc(-c2ccccn2)nc2ccccc12, the Potency is reported as 5.31 µM (active). For COc1ccc(-c2noc(-c3cccn3CC(=O)Nc3cccc(Cl)c3C)n2)cc1F, the Potency was “inactive”. With Cc1cc(C[C@@H]2COC[C@@H]2NC(=O)CCc2ccc(=O)[nH]n2)on1 the Potency was “inactive”. For N#C/C(=C\c1ccc(Cl)cc1)c1nc(-c2cc3ccccc3oc2=O)cs1, the Potency was “inactive”. For COc1ccc(-c2noc(-c3cccn3CC(=O)NC3CCCCC3)n2)cc1F, the Potency was “inactive”. For Nc1nc(-c2ccccn2)nc(N)c1Cc1ccccc1F, the Potency was 13.3 µM (active). In the case of COc1cc(OC)cc(C(=O)N2CCC(c3nc(C4CCOC4)no3)CC2)c1 (configuration not stated), the Potency is reported as “inactive”. With Cc1ccc(Cl)cc1NC(=O)c1cc(S(=O)(=O)N2CCOCC2)cn1C the Potency was “inactive”. With O=c1cc(-c2ccccc2)c2ccc3c(c2o1)CN(Cc1ccccc1)CO3 the Potency was 2.66 µM (active). With Cc1ccc2nc(-c3ccc(O)c(O)c3)cn2c1 the Potency was 13.3 µM (active). With O=C(c1ccc(F)c(F)c1)N1CCC2(CC1)N(c1ccccc1)C(=O)CS2(=O)=O the Potency was “inactive”. With CCOC(=O)N1CCc2c(sc3c2c(=O)n(Cc2ccccc2)c(=O)n3Cc2ccccc2Cl)C1 the Potency was 4.73 µM (active). With CCCCC(=O)Nc1nc(C)c(-c2csc(Nc3cc(OC)ccc3OC)n2)s1 the Potency was 9.44 µM (active). In the case of Nc1ccc2nc(-c3cccnc3)[nH]c2c1, the Potency is reported as “inactive”. In the case of Cc1ccc(C(=O)N2CCC3(CC2)N(c2ccccc2)C(=O)CS3(=O)=O)c(C)c1, the Potency is reported as “inactive”. With CCOc1ccc(CN2CC[C@@](C)(O)[C@H](N3CCCC3)C2)cc1 the Potency was “inactive”. In the case of COc1ccc(-c2cc(-c3cccc(NC(C)=O)c3)cn3cncc23)cn1, the Potency is reported as 21.7 µM (active). In the case of Nc1nonc1-n1nnc(C(=O)N/N=C/c2cccs2)c1-c1ccc2c(c1)OCO2, the Potency is reported as 1.68 µM (active). With COc1ccc(S(=O)(=O)N(C)C)cc1NC(C)C(=O)Nc1cccc(C#N)c1 (configuration not stated) the Potency was 6.68 µM (active). In the case of Cc1ccc(O)c([C@H](CCN(C(C)C)C(C)C)c2ccccc2)c1, the Potency is reported as 4.22 µM (active). In the case of Cc1ccc(-c2nn(-c3ccccc3)c3[nH]c(=O)c(CNCc4ccccc4)cc23)cc1, the Potency is reported as 0.422 µM (active). In the case of Cc1nncn1C1CCN(S(=O)(=O)c2ccc(F)c(F)c2)CC1, the Potency is reported as “inactive”. In the case of O=C1N(c2ccccc2C(F)(F)F)O[C@@]1(c1ccccc1)C1CCCCC1, the Potency is reported as 5.31 µM (active). For COc1cccc(CC(=O)N2CCCn3nc(C)c(-c4ccccc4OCc4ccccc4)c32)c1, the Potency was 9.44 µM (active). With CC1=C[C@@H](CNC2CC2)[C@H](C(C)C)C[C@H]1Cc1nnc(-c2ccc(C)cc2)o1 the Potency was 17.2 µM (active). For Cc1ccc(-c2cc3c(=O)n(CCNC(=O)c4cccnc4)ccn3n2)c(C)c1, the Potency was “inactive”. For O=c1cc(-c2ccccc2)[nH]c2ccc(F)cc12, the Potency was 5.96 µM (active). With CC(C)(C)c1ccc(C(=O)N2CCC3(C2)NC(=O)N(Cc2ccc(Cl)cc2)C3=O)cc1 (configuration not stated) the Potency was “inactive”. With COc1ccc(C(=O)N2CCN(C(=O)C3CCCCC3)C[C@@H]2C(=O)N[C@H]2CCCNC2=O)cc1 the Potency was “inactive”. For CCCc1noc(-c2ccn3c(CNC(=O)c4ccc(OC)cc4)nnc3c2)n1, the Potency was “inactive”. In the case of CCNC(=S)N/N=C/c1sc(N2CCCCC2)nc1-c1cccs1, the Potency is reported as 0.668 µM (active). In the case of Cc1ccc(C)c(Oc2c(C(F)(F)F)oc3c(CN4CCN(C)CC4)c(O)ccc3c2=O)c1, the Potency is reported as 0.75 µM (active). For CCOC(=O)c1[nH]c(C)c(CCC(=O)N2CCN(c3cccc(C)c3C)CC2)c1C, the Potency was 1.33 µM (active). In the case of CCOC(=O)c1ccc(NC(=O)c2ccco2)cc1, the Potency is reported as “inactive”. With CC(=O)N(C)C1CCCc2ccccc21 (configuration not stated) the Potency was “inactive”. In the case of CN(C)C(=O)c1ccc(N2CCC(NCCC3=CC[C@H]4C[C@@H]3C4(C)C)CC2)cc1, the Potency is reported as “inactive”. With COc1ccc(C(=O)Nc2cc(-c3nc4ccccc4s3)ccc2OC)cc1 the Potency was “inactive”. For COc1ccc(-c2ncc3c(n2)OCCN(Cc2ccccc2)C3=O)cc1, the Potency was “inactive”. With COc1cc(-c2nc(-c3c(C)noc3C)cc3c2cc(C)n3CCN(C)C)ccn1 the Potency was 17.2 µM (active). For COC(=O)c1c(NC(=O)/C(C#N)=C/c2ccc(OC)cc2)sc2c1CCC2, the Potency was “inactive”. In the case of COc1ccccc1CNC(=O)[C@@H](C)C1CC[C@@]2(C)CC[C@H](NC(=O)c3cncnc3)[C@@H](C)[C@@H]2[C@H]1O (some centres not stated), the Potency is reported as 2.37 µM (active). For CCCOC(=O)c1c(NC(=O)C(C)Sc2nc(-c3ccccc3)cc(C(F)(F)F)n2)sc(C(=O)N(C)C)c1C (configuration not stated), the Potency was 1.68 µM (active). With CCOCCCNC(=O)CN1C(=O)c2c(c3ccccc3n2C)C1c1ccc(OC)cc1 (configuration not stated) the Potency was “inactive”. With Cc1cn2nc(C(=O)N3CCC(C(=O)NCCc4ccccc4)CC3)cc2c(=O)[nH]1 the Potency was “inactive”. With c1ccc(Oc2nc(-c3ccccn3)nc3ccccc23)cc1 the Potency was 7.5 µM (active). In the case of Cc1cnc(C(=O)N[C@@H]2CCC[C@@H]2C(=O)NCc2ccc3c(c2)OCO3)cn1, the Potency is reported as “inactive”. With COCC(=O)NC[C@H]1CCN(Cc2ccc(Cl)cc2)C[C@H]1N(C)C the Potency was “inactive”. With CCN(CC)CC(O)COc1ccccc1C(=O)CCc1ccccc1 (configuration not stated) the Potency was 1.5 µM (active). With COc1ccc(CCn2c(=N)c(C(=O)NCc3ccco3)cc3c(=O)n4cccc(C)c4nc32)cc1 the Potency was 1.68 µM (active). With N#Cc1cccc(C(=O)N2CCCN(Cc3ccncc3)C(c3ccccc3)CC(=O)NCC2)c1 (configuration not stated) the Potency was 7.5 µM (active).

From PubChem BioAssay AID1347416 (National Center for Advancing Translational Sciences (NCATS), 2020)
Potency is the fitted concentration of half-maximal effect.
